Test [1] is described as follows: qHTS RealTime-Glo MT Cell Viability Assay in HEK293 cells - 16 hour (AID 1224872). Further: top concentration of the series differs between compounds; nearly all actives have a fitted effect of over 50% in size. In outline:
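Nonlytic real-time viability readout: viable cells convert prosubstrate to NanoLuc substrate, giving luminescence proportional to live cell number. HEK293, 600 cells/well, compound added after 5 h, continuous culture at 37 C.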
For orientation: Quantitative high-throughput screening tests each substance at several concentrations.

Test [2] is described as follows: qHTS RealTime-Glo MT Cell Viability Assay in HepG2 cells - 8 hour (AID 1224873). Further: nearly all actives have a fitted effect of over 55% in size. The procedure, abridged: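 HepG2 cells mixed with RealTime-Glo MT reagents (NanoLuc plus cell-permeant prosubstrate) were seeded at 600 cells/well, incubated 5 h at 37 C/5% CO2, then pinned with compounds in DMSO; nonlytic luminescence tracked viability during 40 h treatment.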
The nature of test [3]: qHTS RealTime-Glo MT Cell Viability Assay in HEK293 cells - 40 hour (AID 1224874). Further: nearly all actives have a fitted effect of over 50% in size. To be noted: RealTime-Glo luminescence; max response: hits give low values. In outline: (§1)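 qHTS format; HEK293 cells with NanoLuc/prosubstrate reagent, 37 C/5% CO2 for 5 h pre-dosing; compounds 23 nL in DMSO; luminescence at each time point reflects viable cells.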
A short description of test [4]: A CellTox Green Cytotoxicity Assay to monitor cytotoxicity in HEK293 cells - 24 hour (AID 1224875). Further: series mostly up to about 77 µM; nearly all actives have a fitted effect of over 45% in size. The procedure, abridged: (§2)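 Each value comes from one timepoint of a single continuous run in which HEK293 cells with CellTox Green were exposed to compound for up to 40 h at 37 C, dye fluorescence rising with cell death.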
Test [5] is described as follows: A CellTox Green Cytotoxicity Assay to monitor cytotoxicity in HepG2 cells - 16 hour (AID 1224876). Further: nearly all actives have a fitted effect of over 45% in size. In outline: (§3)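 Continuous culture of HepG2 cells with a membrane-impermeant DNA dye; rising fluorescence marks dead cells. Compound exposure lasted up to 40 h at 37 C, with reads every 8 h from 0 h.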
A short description of test [6]: qHTS RealTime-Glo MT Cell Viability Assay in HepG2 cells - 32 hour (AID 1224877). Further: nearly all actives have a fitted effect of over 55% in size. Further: potency means the concentration at half of the fitted maximal effect. In outline:
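Luminescence read-out: viable HepG2 cells reduce a prosubstrate to a NanoLuc substrate, giving a signal proportional to live cell number. Reads taken at 0, 8, 16, 24, 32 and 40 h of compound exposure at 37 C.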

The nature of test [7]: A CellTox Green Cytotoxicity Assay to monitor cytotoxicity in HepG2 cells - 24 hour (AID 1224878). Further: nearly all actives have a fitted effect of over 45% in size. In outline: as §3
Test [8] is described as follows: A CellTox Green Cytotoxicity Assay to monitor cytotoxicity in HepG2 cells - 40 hour (AID 1224879). Further: nearly all actives have a fitted effect of over 40% in size. In outline:
as §3

Test [9] can be described thus: qHTS RealTime-Glo MT Cell Viability Assay in HEK293 cells - 0 hour (AID 1224880). Further: top concentration of the series differs between compounds; nearly all actives have a fitted effect of over 45% in size. In outline:
as §1

A short description of test [10]: A CellTox Green Cytotoxicity Assay to monitor cytotoxicity in HEK293 cells - 32 hour (AID 1224881). Further: nearly all actives have a fitted effect of over 40% in size. The procedure, abridged:
as §2

Inconclusive results are not listed. Unmarked numbers belong to inactive results. Calls of active or inactive are those of the source. The call rests on the fitted dose curve; in most records, active means well fitted curve in the direction sought with a large enough effect in the repeat runs; inconclusive means weak or mixed curves; inactive means no such curve, though single readings can be large; an effect the other way counts as inactive or inconclusive.
On the % scale 0 is the no-effect control and ±100 the full control effect.

Regarding `Clc1ccccc1N1CCNCC1`, the Potency entry in test [1], in test [2], in test [4], in [5], in test [6] and in test [7] was “inactive” in each case. The Potency entry in test [8] and in [10] was “inactive” throughout. The max response in [3] is 7.31%. In addition, the outcome in test [9] was inactive.

Turning to `CC(N)=S`, the Potency entry in test [1], in [2], in test [4], in test [5], in test [6] and in [7] was “inactive” in each case. Besides, the Potency result in test [8] and in test [10] was “inactive” in each case. The max response in [3] is 1.38%. The outcome in test [9] was inactive.

For `[O]=[Cd]`, the Potency entry in test [1], in test [2], in [4], in [5], in test [6] and in test [7] was “inactive” in each case. Moreover, the Potency result in test [8] and in test [10] was “inactive” in each case. Moreover, the max response in test [3] was 15.5%. For the same compound, the call in [9] was inactive.

As to `CCCSC(=O)Cl`, the Potency result in test [1], in test [2], in [4], in test [5], in [6] and in [7] was “inactive” throughout. Besides, the Potency entry in test [8] and in test [10] was “inactive” in each case. The max response in test [3] was 9.13%. Also, in [9], the outcome was inactive.

Turning to `CNC(=O)N(C)c1nc2ccccc2s1`, the Potency result in test [1], in test [2], in test [4], in test [5], in [6] and in test [7] was “inactive” each time. Further, the Potency entry in test [8] and in [10] was “inactive” each time. In test [3], the max response is -18.7%. Also, the compound was classed as inactive in [9].

As to `CCOC(=O)N(C)C(=O)CSP(=S)(OCC)OCC`, the Potency entry in test [1], in test [2], in test [4], in test [5], in test [6] and in [7] was “inactive” in each case. Further, the Potency entry in test [8] and in test [10] was “inactive” each time. Besides, in [3], the max response was -10%. For the same compound, the compound was classed as inactive in test [9].

In the case of `O=C1CN2CCOC2(c2ccccc2Cl)c2cc(Cl)ccc2N1` (stereo not given), the Potency result in test [1], in [2], in test [4], in test [5], in test [6] and in test [7] was “inactive” in each case. In addition, the Potency result in test [8] and in test [10] was “inactive” in each case. Besides, in test [3], the max response was -7.26%. The compound was called inactive in [9].

`Nc1cc2c3c(c1)C(c1ccccc1)=N[C@@H](NC(=O)c1cccnc1)C(=O)N3CC2`: the Potency entry in test [1], in test [2], in [4], in test [5], in [6] and in test [7] was “inactive” in each case. In addition, the Potency result in test [8] and in [10] was “inactive” in each case. Besides, the max response in test [3] was -6.57%. In addition, in test [9], the compound was classed as inactive.

Take `COC(=O)c1ccccc1S(=O)(=O)NC(=O)Nc1nc(C)cc(C)n1`: the Potency entry in test [1], in test [2], in [4], in test [5], in test [6] and in test [7] was “inactive” throughout. For the same compound, the Potency result in test [8] and in test [10] was “inactive” each time. Moreover, the max response in test [3] is 7.64%. For the same compound, in test [9], the call was inactive.

Consider `O=[N+]([O-])c1ccc2c3c(cccc13)CC2`, for which the Potency result in test [1], in test [2], in [4], in [5], in test [6] and in [7] was “inactive” in each case. Also, the Potency result in [8] and in test [10] was “inactive” throughout. The max response in test [3] is 1.98%. Moreover, the outcome in test [9] was inactive.

`CCCCCCBr`: the Potency result in test [1], in test [2], in test [4], in test [5], in test [6] and in test [7] was “inactive” throughout. Moreover, the Potency result in test [8] and in test [10] was “inactive” each time. Further, the max response in test [3] was 13.7%. Also, the compound was called inactive in test [9].

On to `COC(=O)COc1ccc(Cl)cc1Cl`, for which the Potency entry in [1], in [2], in test [4], in test [5], in test [6] and in test [7] was “inactive” each time. In addition, the Potency entry in [8] and in [10] was “inactive” throughout. Besides, the max response in test [3] was 0.13%. Further, the compound was classed as inactive in test [9].

With `COc1cc(OC)nc(NC(=O)NS(=O)(=O)c2ncccc2C(=O)N(C)C)n1`, the Potency entry in [1], in test [2], in [4], in test [5], in [6] and in test [7] was “inactive” throughout. In addition, the Potency entry in test [8] and in test [10] was “inactive” each time. Moreover, the max response in test [3] is 7.6%. For the same compound, in test [9], the result was inactive.

Consider `CC(=O)CC(c1ccc(Cl)cc1)c1c(O)c2ccccc2oc1=O` (stereo not given), for which the Potency result in [1], in test [2], in [4], in test [5], in test [6] and in [7] was “inactive” in each case. In addition, the Potency result in [8] and in test [10] was “inactive” in each case. The max response in test [3] is -9.42%. In test [9], the outcome was inactive.

For the compound `CCC#N`, the Potency entry in test [1], in test [2], in test [4], in test [5], in test [6] and in test [7] was “inactive” throughout. In addition, the Potency result in [8] and in test [10] was “inactive” in each case. Further, the max response in test [3] was 0.0723%. For the same compound, the result in test [9] was inactive.

`ClC(Cl)Br`: the Potency result in test [1], in [2], in test [4], in test [5], in [6] and in [7] was “inactive” each time. The Potency entry in [8] and in [10] was “inactive” throughout. Further, in test [3], the max response is 8.21%. In test [9], the compound was called inactive.

Turning to `COC(=O)C(c1ccccc1)C1CCCCN1` (stereo not given), the Potency result in test [1], in test [2], in [4], in test [5], in [6] and in [7] was “inactive” each time. The Potency entry in test [8] and in [10] was “inactive” throughout. The max response in test [3] is 2.03%. Besides, the call in test [9] was inactive.

`CCCCCCI`: the Potency result in [1], in test [2], in [4], in [5], in test [7] and in test [8] was “inactive” throughout. For the same compound, the Potency entry in test [10] was “inactive”. In addition, in test [3], the max response was -0.352%. Also, the Potency in test [6] is 34.7 µM (active). For the same compound, the result in [9] was inactive.

`NC1=NC(=O)C(c2ccccc2)O1` (stereo not given): the Potency entry in test [1], in [2], in test [4], in test [5], in [6] and in [7] was “inactive” each time. In addition, the Potency entry in test [8] and in test [10] was “inactive” in each case. For the same compound, the max response in test [3] was 1.11%. Besides, in test [9], the compound was classed as inactive.

Consider `Cc1coc2c1CCC(C)C2` (stereo not given), for which the Potency entry in test [1], in test [2], in [4], in test [5], in [6] and in test [7] was “inactive” throughout. The Potency entry in test [8] and in test [10] was “inactive” throughout. In addition, the max response in [3] is 15.4%. Also, in [9], the compound was called inactive.

With `C[C@]12CC[C@H]3[C@@H](CCC4=CC(=O)CC[C@@]43C)[C@@H]1CC[C@@H]2C(=O)O`, the Potency result in [1], in [2], in [4], in [5], in test [6] and in test [7] was “inactive” in each case. Further, the Potency entry in [8] and in test [10] was “inactive” throughout. For the same compound, the max response in [3] is 2.42%. Also, the result in [9] was inactive.

For the compound `CCN(CC)C(C)C(=O)c1ccccc1` (stereo not given), the Potency entry in test [1], in [2], in test [4], in test [5], in test [6] and in test [7] was “inactive” each time. Also, the Potency result in test [8] and in test [10] was “inactive” throughout. For the same compound, the max response in test [3] is 2.31%. For the same compound, the result in test [9] was inactive.

These data come from PubChem BioAssay (Tox21).
